Reference: PubChem BioAssay AID1159580 (chemical genetic matrix, 2015)
The campaign covered roughly 5,500 compounds. About 2,000 (36%) were called active. Roughly 18% stayed inconclusive and do not appear here. Cut-off read from the data, not from the text of the source: active = normalized growth mostly below about 0.91 (no sharp cut-off); inconclusive = no clear call, values can overlap the other calls; inactive = mostly above about 0.92. This is one part of the list.

Assay: chemical genetic growth profiling, strain panel (AID 1159580);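 note: tested at 20 µM; growth read once vehicle control cultures reached saturation at 30 °C; 1 = growth at the plate median or of vehicle wells; lower values mean less growth of the strain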
Conditions: S. cerevisiae deletion strains, growth OD

Measured: normalized growth

COc1ccc(-c2cc(=O)c3c(O)cc(O[C@H]4O[C@H](CO[C@@H]5O[C@@H](C)[C@H](O)[C@@H](O)[C@H]5O)[C@@H](O)[C@H](O)[C@H]4O)cc3o2)cc1
inactive: locus YAL013W, strain DEP1, hits give low values 1.01 | locus YAL021C, strain ccr4, hits give low values 1 | locus YAL026C, strain drs2, hits give low values 1.03 | locus YAL030W, strain snc1, hits give low values 1 | locus YBL061C, strain skt5, hits give low values 1 | locus YBR009C, strain hhf1, hits give low values 1 | locus YBR021W, strain FUR4, hits give low values 1 | locus YBR023C, strain chs3, hits give low values 1.01 | locus YBR171W, strain sec66, hits give low values 1.01 | locus YBR229C, strain ROT2, hits give low values 1 | locus YBR231C, strain swc5, hits give low values 1.01 | locus YBR279W, strain paf1, hits give low values 1 | locus YCL011C, strain gbp2, hits give low values 1 | locus YCL016C, strain dcc1, hits give low values 0.989 | locus YCL029C, strain bik1, hits give low values 1.02 | locus YCL061C, strain MRC1, hits give low values 1.01 | locus YCL069W, strain vba3, hits give low values 0.968 | locus YCR088W, strain abp1, hits give low values 1.01 | locus YDL005C, strain med2, hits give low values 1 | locus YDL035C, strain GPR1, hits give low values 1 | locus YDL040C, strain nat1, hits give low values 1.01 | locus YDL074C, strain BRE1, hits give low values 1.03 | locus YDL101C, strain DUN1, hits give low values 1.03 | locus YDL185W, strain tfp1, hits give low values 1.02 | locus YDL192W, strain arf1, hits give low values 1.02 | locus YDR001C, strain nth1, hits give low values 0.998 | locus YDR069C, strain doa4, hits give low values 1.01 | locus YDR101C, strain arx1, hits give low values 1.01 | locus YDR137W, strain rgp1, hits give low values 1.02 | locus YDR159W, strain sac3, hits give low values 1.02 | locus YDR162C, strain NBP2, hits give low values 1.01 | locus YDR195W, strain ref2 1 | locus YDR297W, strain sur2, hits give low values 0.998 | locus YDR318W, strain mcm21, hits give low values 1.01 | locus YDR334W, strain swr1, hits give low values 1 | locus YDR335W, strain msn5, hits give low values 0.992 | locus YDR388W, hits give low values 1.02 | locus YDR392W, strain spt3, hits give low values 1 | locus YDR502C, strain sam2, hits give low values 1.02 | locus YEL003W, strain gim4, hits give low values 1.01 | locus YEL037C, strain rad23, hits give low values 1.01 | locus YEL061C, strain CIN8 (second series), hits give low values 0.995 | locus YEL061C, strain CIN8, hits give low values 1 | locus YER015W, strain faa2, hits give low values 1 | locus YER016W, strain bim1, hits give low values 1 | locus YER110C, hits give low values 1.02 | locus YER111C, strain swi4, hits give low values 1 | locus YER155C, strain BEM2 (second series), hits give low values 1.02 | locus YER155C, strain BEM2, hits give low values 1.01 | locus YER167W, strain BCK2, hits give low values 1.02 | locus YFR010W, strain ubp6, hits give low values 1.01 | locus YGL078C, strain dbp3, hits give low values 1.01 | locus YGL086W, strain mad1, hits give low values 1.03 | locus YGL167C, strain pmr1, hits give low values 0.995 | locus YGL173C, strain kem1, hits give low values 1.02 | locus YGL227W, strain vid30, hits give low values 1.01 | locus YGL240W, strain doc1, hits give low values 1.02 | locus YGL248W, strain PDE1, hits give low values 1.01 | locus YGL253W, strain hxk2, hits give low values 0.986 | locus YGR078C, strain PAC10, hits give low values 1.03 | locus YGR135W, strain pre9, hits give low values 1.01 | locus YGR229C, strain SMI1, hits give low values 1.02 | locus YGR252W, strain gcn5, hits give low values 1.04 | locus YHR013C, strain ard1, hits give low values 1.01 | locus YHR027C, strain rpn1, hits give low values 0.998 | locus YHR030C, strain SLT2, hits give low values 0.992 | locus YHR079C, strain IRE1 (second series), hits give low values 1.01 | locus YHR094C, strain hxt1, hits give low values 1.01 | locus YHR129C, strain ARP1, hits give low values 1.01 | locus YHR142W, strain chs7, hits give low values 0.983 | locus YHR200W, strain rpn10, hits give low values 1.02 | locus YIL066C, strain RNR3, hits give low values 1.01 | locus YIL073C, strain SPO22, hits give low values 1.08 | locus YIL125W, strain kgd1, hits give low values 1.02 | locus YIR030C, strain dcg1, hits give low values 1.02 | locus YJL092W, strain hpr5, hits give low values 0.997 | locus YJL095W, strain BCK1 (second series), hits give low values 1 | locus YJL095W, strain BCK1, hits give low values 1.05 | locus YJL115W, strain asf1, hits give low values 1 | locus YJL129C, strain trk1, hits give low values 1.01 | locus YJL134W, strain LCB3, hits give low values 0.994 | locus YJL154C, strain vps35, hits give low values 0.999 | locus YJL164C, strain tpk1, hits give low values 0.991 | locus YJL166W, strain qcr8, hits give low values 1 | locus YJL168C, strain set2, hits give low values 1.02 | locus YJL187C, strain SWE1 (second series), hits give low values 1.03 | locus YJL187C, strain SWE1, hits give low values 1.01 | locus YJR043C, strain POL32, hits give low values 0.972 | locus YKL009W, strain mrt4, hits give low values 1.04 | locus YKL068W, hits give low values 1.01 | locus YKL085W, strain MDH1 (second series), hits give low values 0.999 | locus YKL085W, strain MDH1, hits give low values 0.999 | locus YKL160W, strain elf1, hits give low values 0.999 | locus YKL190W, strain CNB1, hits give low values 0.994 | locus YKR001C, strain vps1, hits give low values 1.04 | locus YKR026C, strain gcn3, hits give low values 1 | locus YKR091W, strain srl3, hits give low values 1 | locus YLL001W, strain dnm1, hits give low values 0.969 | locus YLL026W, hits give low values 1 | locus YLL041C, strain sdh2, hits give low values 1.01 | locus YLR027C, strain aat2, hits give low values 0.981 | locus YLR039C, strain RIC1, hits give low values 1.06 | locus YLR058C, strain SHM2, hits give low values 1.01 | locus YLR102C, strain apc9, hits give low values 1.02 | locus YLR221C, strain rsa3, hits give low values 1.01 | locus YLR258W, strain gsy2, hits give low values 0.991 | locus YLR262C, strain YPT6 (second series), hits give low values 0.988 | locus YLR262C, strain YPT6, hits give low values 1.1 | locus YLR268W, strain sec22, hits give low values 1.05 | locus YLR320W, strain mms22, hits give low values 1.03 | locus YLR330W, strain CHS5, hits give low values 1 | locus YLR342W, strain FKS1 (second series), hits give low values 1.01 | locus YLR342W, strain FKS1, hits give low values 0.996 | locus YLR357W, strain rsc2, hits give low values 0.996 | locus YLR370C, strain arc18, hits give low values 1 | locus YLR371W, strain rom2, hits give low values 1.02 | locus YLR384C, strain iki3, hits give low values 0.99 | locus YLR418C, strain cdc73, hits give low values 0.994 | locus YML016C, strain PPZ1, hits give low values 1 | locus YML032C, strain rad52, hits give low values 0.998 | locus YML120C, strain ndi1, hits give low values 1 | locus YML124C, strain tub3, hits give low values 1.02 | locus YMR058W, strain fet3, hits give low values 1 | locus YMR078C, strain ctf18, hits give low values 1.02 | locus YMR125W, strain sto1, hits give low values 0.958 | locus YMR129W, hits give low values 0.999 | locus YMR205C, strain PFK2, hits give low values 1 | locus YMR223W, strain ubp8, hits give low values 1.01 | locus YMR231W, strain pep5, hits give low values 1 | locus YMR307W, strain GAS1, hits give low values 1.03 | locus YNL067W, strain RPL9B, hits give low values 1.04 | locus YNL071W, strain lat1, hits give low values 1.01 | locus YNL128W, strain TEP1, hits give low values 1.02 | locus YNL209W, strain ssb2, hits give low values 0.991 | locus YNL233W, strain BNI4, hits give low values 1.04 | locus YNL248C, strain rpa49, hits give low values 1.02 | locus YNL250W, strain rad50, hits give low values 1.02 | locus YNL271C, strain bni1, hits give low values 1.02 | locus YNL298W, strain CLA4, hits give low values 1.02 | locus YNL307C, strain MCK1, hits give low values 1.02 | locus YNL322C, strain KRE1 (second series), hits give low values 1 | locus YNL322C, strain KRE1, hits give low values 1 | locus YNR049C, strain mso1, hits give low values 0.991 | locus YNR052C, strain pop2, hits give low values 1.02 | locus YOL006C, strain TOP1, hits give low values 1.15 | locus YOL012C, strain htz1 1.14 | locus YOL147C, strain pex11, hits give low values 1.01 | locus YOR001W, strain rrp6, hits give low values 1.02 | locus YOR061W, strain CKA2, hits give low values 1 | locus YOR069W, strain VPS5, hits give low values 1.01 | locus YOR070C, strain gyp1, hits give low values 1.02 | locus YOR080W, strain dia2, hits give low values 0.998 | locus YOR083W, strain WHI5, hits give low values 1.01 | locus YOR106W, strain vam3, hits give low values 0.988 | locus YOR136W, strain idh2, hits give low values 1.03 | locus YOR144C, strain elg1, hits give low values 1.01 | locus YOR184W, strain ser1, hits give low values 1.01 | locus YOR265W, strain rbl2, hits give low values 0.998 | locus YOR270C, strain vph1, hits give low values 1.02 | locus YOR290C, strain snf2, hits give low values 0.985 | locus YOR316C, strain cot1, hits give low values 1.01 | locus YPL051W, strain arl3, hits give low values 1.01 | locus YPL078C, strain atp4, hits give low values 1.02 | locus YPL106C, strain sse1, hits give low values 1.01 | locus YPL240C, strain hsp82, hits give low values 0.995 | locus YPL241C, strain CIN2, hits give low values 0.993 | locus YPR119W, strain clb2, hits give low values 1.02 | locus YPR141C, strain kar3, hits give low values 1.01 | locus YPR163C, strain tif3, hits give low values 1.02 | locus YPR167C, strain met16, hits give low values 1.01 | strain wtn01, hits give low values 1.04
